Source: PubChem BioAssay (National Center for Advancing Translational Sciences (NCATS))
Pol beta inh – inhibitors of human DNA polymerase beta. 340,000 tested, 1.3% active. Pol beta primer extension/strand displacement, fluorescence kinetic. P06746. AID 485314. Potency, µM (highest dose often 114 µM), most hits filed as inhibitors
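Preincubation: enzyme (10 nM) with compound, 15 min, RT. Reaction: substrate added to 50 nM final. Reads: 0 and 10 min. Analysis: normalized, Hill fit.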
WRN helicase inh – WRN helicase (human) inhibition; WRN helicase unwinding, fluorescent forked duplex, kinetic; AID 651768; Q14191; 360,000 tested, 0.46% active; Potency, µM (series often up to 114 µM), actives largely listed as inhibitors; further: nearly all actives have a fitted effect of over 55% in size
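Kinetic red-fluorescence monitoring (525/598 nm) tracks WRN helicase activity after 100 nM fluorophore-quencher forked duplex and 2 mM ATP are added to 20 nM enzyme pretreated 15 min at room temperature with compound.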
Pol kappa inh-1 – DNA polymerase kappa (human) inhibition; Q9UBT6; purified Pol kappa, fluorescent DNA synthesis assay, 10 min; Potency, µM (doses to about 107 µM), usual class: inhibitors; 400,000 tested, 0.53% active; AID 588579
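Fluorescent qHTS in 1536-well format: enzyme (10 nM) and compound sat 15 min at room temperature before 50 nM substrate (final) was added. Signal taken at 0 and 10 min; no-enzyme buffer wells were negative controls.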
POLI inh – DNA polymerase iota (human) inhibition; Q9UNA4; Pol iota fluorescent replication assay, 10 min; Potency, µM (doses to about 115 µM), hits mostly inhibitors; 390,000 tested, 1% active; AID 588590
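Fluorescent replication assay read twice, at 0 min and 10 min after adding 50 nM (final) substrate. Enzyme (10 nM) and compounds were first incubated 15 min at room temperature; enzyme-free buffer wells were negative controls.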
PI5P4Ka inh – inhibitors of human PI5P4K alpha. P48426. PI5P4Kalpha enzyme, ADP-Glo luminescence, 60 min; stronger effect = lower value. max response, %. 330,000 tested, 1.2% active; active means max response of -50% or lower; inconclusive means between -30% and -50%; inactive means -30% or higher; further: value at the top dose of about 77 µM
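Controls without substrate or without enzyme flank wells where PI5P4Kalpha converts substrate using 5 microM ATP (final). Incubation lasts 60 minutes at room temperature; ADP formed is read by ADP-Glo luminescence.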
Pol eta inh-1 – blocks human DNA polymerase eta activity. recombinant Pol eta, fluorescent DNA replication assay. Potency, µM (top dose mostly 114 µM), hits mostly inhibitors. 390,000 tested, 1.2% active. AID 588591
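Fluorescent replication assay: 50 nM final substrate added after a 15 min room-temperature compound preincubation with 10 nM enzyme. Signal taken at 0 min and again at 10 min.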
GALK confirm – confirmation of human galactokinase (GALK) inhibitors; purified GALK, Kinase-Glo ATP depletion luminescence; 150 tested, 70% active; shares compounds with Pol eta inh-1; Potency, µM (doses to about 115 µM), usual class: inhibitors
Target sequence (P51570 whole entry, looked up): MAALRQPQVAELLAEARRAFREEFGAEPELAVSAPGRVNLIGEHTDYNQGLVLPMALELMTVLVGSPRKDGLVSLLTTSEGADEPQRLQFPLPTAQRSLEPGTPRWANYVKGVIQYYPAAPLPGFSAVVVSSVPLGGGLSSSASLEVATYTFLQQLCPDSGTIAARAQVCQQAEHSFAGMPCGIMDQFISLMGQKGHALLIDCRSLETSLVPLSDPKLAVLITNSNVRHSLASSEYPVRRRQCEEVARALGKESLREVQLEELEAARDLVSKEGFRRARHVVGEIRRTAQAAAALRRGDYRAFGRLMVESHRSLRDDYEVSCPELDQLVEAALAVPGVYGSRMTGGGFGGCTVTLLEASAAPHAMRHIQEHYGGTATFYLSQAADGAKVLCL
GALK redox cs – redox cycling activity in phenol red-HRP assay. shares compounds with Pol eta inh-1. Phenol red-HRP H2O2 redox cycling, absorbance 600 nm. Potency, µM (doses to about 115 µM), most hits filed as inhibitors. 150 tested, 40% active
HEK293 viability – HEK-293 cytotoxicity, GALK inhibitor secondary. shares compounds with Pol eta inh-1. HEK-293 viability, ATP luminescence (CellTiter-Glo), 24/48 h. Potency, µM (titrated, usually from 46.1 µM), hits mostly inhibitors. 170 tested, 10% active
Pol kappa inh-2 – Pol kappa (human) inhibition, cherry-pick confirmation; 920 tested, 76% active; Potency, µM, hits mostly inhibitors; shares compounds with Pol eta inh-1; purified Pol-kappa, fluorescent strand-displacement substrate; AID 720501
Pol eta inh-2 – confirmation of human DNA polymerase eta inhibitors; shares compounds with Pol eta inh-1; Pol eta primer extension, TAMRA/BHQ fluorescence, 10 min; Potency, µM, hits mostly inhibitors; 2,600 tested, 64% active
Hits are given with their value; [ ] = remark or other dose. A selection: hits, their analogues and other compounds. The true share with any hit is near 2.8%. Unless noted, the call rests on the fitted dose curve; in most records, active means well fitted curve in the direction sought with a large enough effect; inconclusive means small, poorly fitted or top-dose-only effect, or another doubt; inactive means no such curve, though single readings can be large; an effect the other way counts as inactive or inconclusive.

What do the screens show for `COc1cccc(Cn2c(=O)cc(C)c3c(C)nn(C)c32)c1`?
Pol beta inh: inactive; Pol kappa inh-1: inactive; POLI inh: inactive; Pol eta inh-1: inactive

What do the screens show for `Nc1nc[nH]c(=O)c1N`?
Pol kappa inh-1: inactive; POLI inh: inactive

What do the screens show for `CC1=Nc2ccc(C)cc2/C1=C/c1c(N)n2nc(CC(=O)N3CCOCC3)sc2nc1=O`?
Pol beta inh: inactive; WRN helicase inh: inactive; Pol kappa inh-1: inactive; POLI inh: inactive; PI5P4Ka inh: inactive; Pol eta inh-1: inactive

How did NC(=O)CSc1oc(-c2cccs2)nc1S(=O)(=O)c1ccc(Br)cc1 do in these assays?
Pol beta inh: inactive; Pol kappa inh-1: inactive; POLI inh: inactive; Pol eta inh-1: inactive

How did O=C1CCCC2=C1C1(CCCCC1)N=C(Nc1nc3ccccc3o1)N2 do in these assays?
Pol beta inh: inactive; WRN helicase inh: inactive; Pol kappa inh-1: inactive; POLI inh: inactive; Pol eta inh-1: inactive; GALK confirm: 17µM; GALK redox cs: inactive; HEK293 viability: inactive

Results for C(=C\c1nccc2ccccc12)/c1ccc(N2CCOCC2)cc1 ?
Pol kappa inh-1: inactive; POLI inh: inactive

How did COc1cccc2cc(C(=O)C3=C(O)C(=O)N(CCN4CCOCC4)C3c3cccc(Cl)c3)oc12 (stereo not given) do in these assays?
Pol beta inh: inactive; WRN helicase inh: inactive[11.6 µM]; Pol kappa inh-1: inactive; POLI inh: inactive; PI5P4Ka inh: inactive; Pol eta inh-1: 28µM; Pol eta inh-2: 17

What do the screens show for `O=C(Nc1cccc(C(=O)O)c1)/C(=C\c1ccco1)NC(=O)c1ccc(Br)o1`?
Pol beta inh: inconclusive; WRN helicase inh: inactive[11.6 µM]; Pol kappa inh-1: 79µM; POLI inh: inconclusive; PI5P4Ka inh: inconclusive; Pol eta inh-1: 18µM; Pol kappa inh-2: 24; Pol eta inh-2: 38

Results for COc1ccc2cc(C(N)=O)c(=Nc3ccc(C)cc3)oc2c1 ?
Pol beta inh: inactive; WRN helicase inh: inactive; Pol kappa inh-1: inactive; POLI inh: inactive; PI5P4Ka inh: inactive; Pol eta inh-1: inactive; GALK confirm: inactive; GALK redox cs: inactive; HEK293 viability: inconclusive

What do the screens show for `CCNC(=O)c1c(NC(=O)Cc2coc3cc(C)ccc23)sc2c1CCCC2`?
Pol beta inh: inactive; Pol kappa inh-1: inactive; POLI inh: inactive; Pol eta inh-1: inactive

How did COc1cccc2cc(C(=O)C3=C(O)C(=O)N(CCN4CCOCC4)C3c3ccc(Cl)cc3)oc12 (stereo not given) do in these assays?
Pol beta inh: inactive; WRN helicase inh: inactive; Pol kappa inh-1: inactive; POLI inh: inactive; PI5P4Ka inh: inactive; Pol eta inh-1: inconclusive

How did Cc1cc(N)n(-c2ccc(Oc3ccccc3)c(S(=O)(=O)O)c2)n1 do in these assays?
Pol beta inh: 14µM; WRN helicase inh: inactive; Pol kappa inh-1: inconclusive; POLI inh: inconclusive; PI5P4Ka inh: inactive; Pol eta inh-1: 18µM; Pol kappa inh-2: inconclusive

Results for COc1ccc2occ(CC(=O)Nc3ccc(S(=O)(=O)Nc4nc(C)cc(C)n4)cc3)c2c1 ?
Pol beta inh: 28µM; Pol kappa inh-1: inconclusive; POLI inh: 79µM; Pol eta inh-1: 25µM; Pol kappa inh-2: 42; Pol eta inh-2: inconclusive

How did N#Cc1cccc(C(=O)Nc2ccc(S(=O)(=O)Nc3nccs3)cc2)c1 do in these assays?
WRN helicase inh: inactive; Pol kappa inh-1: inactive; POLI inh: inactive; PI5P4Ka inh: inactive; Pol eta inh-1: inactive

What do the screens show for `CCN(CCCNC(=O)c1cc2cc3cc(C)ccc3nc2s1)c1cccc(C)c1`?
Pol beta inh: inactive; Pol kappa inh-1: inactive; POLI inh: inactive; Pol eta inh-1: inactive

What do the screens show for `Cc1cccc(/C=C(\C(=O)O)c2ccc(S(=O)(=O)N3CCCC3)s2)c1`?
WRN helicase inh: inconclusive; Pol kappa inh-1: inconclusive; POLI inh: inconclusive; PI5P4Ka inh: inactive; Pol eta inh-1: 13µM; Pol kappa inh-2: 34; Pol eta inh-2: inconclusive

Results for Cc1cc(C)c(NC(=O)COC(=O)c2cccc3c2C(=O)c2ccccc2C3=O)c(C)c1 ?
Pol beta inh: inactive; WRN helicase inh: inactive; Pol kappa inh-1: inactive; POLI inh: inactive; PI5P4Ka inh: inactive; Pol eta inh-1: inactive

How did C#Cc1ccc([C@@H]2C=C(C(=O)O)O[C@H](OCC)[C@H]2CCCO)cc1 do in these assays?
WRN helicase inh: inactive; Pol kappa inh-1: 50.1µM; POLI inh: inconclusive; PI5P4Ka inh: inactive; Pol eta inh-1: 7.94µM; Pol kappa inh-2: 4.74; Pol eta inh-2: 30.1

What do the screens show for `Nc1nc(SCC(=O)N2CCc3ccccc32)[nH]c(=O)c1-c1ccccc1`?
Pol beta inh: inactive; WRN helicase inh: inactive; Pol kappa inh-1: inactive; POLI inh: inactive; Pol eta inh-1: inactive

How did CCOc1cc(CNc2ccc(O)cc2)ccc1OCc1ccc(Cl)cc1 do in these assays?
Pol beta inh: inconclusive; Pol kappa inh-1: inconclusive; POLI inh: 7.9µM; Pol eta inh-1: inactive; Pol eta inh-2: inconclusive

What do the screens show for `CCOc1cc(/C=C2/C(=N)N3C(=NC2=O)SN=C3S(C)(=O)=O)ccc1OS(=O)(=O)c1ccccc1`?
Pol beta inh: inconclusive; WRN helicase inh: inactive; Pol kappa inh-1: inactive; POLI inh: inconclusive; PI5P4Ka inh: -63; Pol eta inh-1: 79µM; GALK confirm: 33µM; GALK redox cs: inactive; HEK293 viability: inactive

How did CC(C)Cn1c(SCc2cccc(F)c2)nc2ccsc2c1=O do in these assays?
Pol beta inh: inactive; Pol kappa inh-1: inactive; POLI inh: inactive; Pol eta inh-1: inactive

Results for COc1ccc(N2CC(C(=O)Nc3nnc(SCCC4OCCO4)s3)CC2=O)cc1 (stereo not given) ?
Pol beta inh: 14.1µM; WRN helicase inh: inactive; Pol kappa inh-1: inactive; POLI inh: inactive; PI5P4Ka inh: inconclusive; Pol eta inh-1: 35.5µM; Pol eta inh-2: inconclusive

How did O=C(CCl)N1N=C(c2ccco2)CC1c1ccco1 (stereo not given) do in these assays?
Pol beta inh: 25µM; WRN helicase inh: 56µM; Pol kappa inh-1: 22µM; POLI inh: 3.2µM; PI5P4Ka inh: -70; Pol eta inh-1: 10µM; Pol eta inh-2: 60
